# Rows were chosen to be rich in hits. Some 2.8% of all compounds tested hit in one or more screens of this group.
# Mito fusion act: inhibitors of mitochondrial division or activators of mitochondrial fusion | S. cerevisiae fusion-defective mutant growth rescue, CellTiterGlo 48 h | AID 485298 | 0.23% of 320,000 active | Potency, µM (titrated, usually from 46.1 µM), actives largely listed as activators; note: nearly all actives have a fitted effect of over 45% in size
#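 Luminescent cell viability in 1536-well qHTS format served as the measure of rescued growth in ts fusion-mutant S. cerevisiae cultured on non-fermentable YPEG for 48 hours at 37C.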
# HEK293 tox: cytotoxicity counter-screen for GLP-1 receptor inverse agonists. Potency, µM (doses to about 38.3 µM), usual class: inhibitors. 0.13% of 410,000 active. AID 624418. HEK293 cAMP-luciferase reporter cells, luminescence, 24 h;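 note: loss of luciferase light is scored as toxicity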
#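 Luminescence readout: signal drop marks cytotoxicity. Plated cells grew 12 h at 37 °C, 5% CO2, received 23 nL compound for 24 h, then got luciferase reagent, read after 12 min at RT.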
# GLP1R ag: agonists of human GLP-1 receptor; HEK293 GLP-1R CRE-luciferase, luminescence, 4-6 h; cells express a hypersensitive GLP-1R form; Potency, µM (top dose mostly 45.6 µM), actives largely listed as activators; 0.007% of 380,000 active
# Target sequence (P43220 whole entry, looked up): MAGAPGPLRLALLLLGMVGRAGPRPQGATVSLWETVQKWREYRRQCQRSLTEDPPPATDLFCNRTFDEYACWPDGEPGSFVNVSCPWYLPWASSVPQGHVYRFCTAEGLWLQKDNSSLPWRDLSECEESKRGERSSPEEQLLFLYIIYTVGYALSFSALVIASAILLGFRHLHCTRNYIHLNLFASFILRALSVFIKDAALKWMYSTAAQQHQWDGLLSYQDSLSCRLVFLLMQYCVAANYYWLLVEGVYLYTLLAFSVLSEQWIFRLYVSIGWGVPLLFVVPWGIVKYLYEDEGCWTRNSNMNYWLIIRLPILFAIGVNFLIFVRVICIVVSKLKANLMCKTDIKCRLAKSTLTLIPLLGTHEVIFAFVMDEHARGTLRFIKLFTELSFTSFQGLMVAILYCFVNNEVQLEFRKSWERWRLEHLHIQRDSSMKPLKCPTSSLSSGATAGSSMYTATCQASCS
# BRCA1 expr act: activators of BRCA1 expression. MCF7-BRCA1-FFLuc reporter, luminescence, 48 h; response scale: scaled: vehicle 0%, 10 µM genistein 100%. Potency, µM (doses to about 46.1 µM), usual class: activators. 1.1% of 380,000 active. AID 624202; note: nearly all actives have a fitted effect of over 80% in size
#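 First, MCF7-BRCA1-FFLuc cells (2000/well) attach for 2 h; next, compounds are pin-added and incubated 48 h at 37 °C; finally, luciferase reagent is added and luminescence read after 15 min.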
# GLP-1R inv ag: acts as inverse agonist at human GLP-1 receptor; Potency, µM (titrated, usually from 38.3 µM), usual class: inhibitors; HEK293 GLP-1R CRE-luciferase, luminescence, 24 h; GLP-1R form is constitutively active; 1.6% of 410,000 active; P43220; note: nearly all actives have a fitted effect of over 55% in size
#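 Stable HEK293 clone (constitutively active GLP-1R + cAMP-response luciferase); 200 cells/uL plated, 12 h pre-culture, compound 24 hr, 37 deg C/5% CO2; detection reagent 12 min RT; luminescence.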
# A number is an active result; – = inactive; ? = inconclusive; · = no result shown. Calls come from the whole dose curve; as a rule, active = well fitted curve in the direction sought with a large enough effect; inconclusive = small, poorly fitted or top-dose-only effect, or another doubt; inactive = no such curve, though single readings can be large; an effect the other way counts as inactive or inconclusive.
SMILES,Mito fusion act,HEK293 tox,GLP1R ag,BRCA1 expr act,GLP-1R inv ag
O=C(O)c1cc(N/N=C/c2ccc3c(c2)OCCO3)ccc1Cl,–,–,–,?,?
C=CCN1N=C(/C=C/c2ccc(C)cc2)CCC1=O,–,–,–,11.2µM,–
CCNC(=O)c1ccc(CSc2ccc(Cl)cc2)cc1,–,–,–,–,–
CCOC(=O)c1c(NC(=O)c2cc(C)on2)sc(C)c1C,·,–,·,·,–
CCn1nc(C(=O)OCC(=O)NCC(C)C)c2ccccc2c1=O,–,–,–,–,–
CC1(C(=O)NS(=O)(=O)c2ccc(Cl)s2)CCN1C(=O)Cc1ccc(Cl)cc1Cl (centres undefined),·,–,–,–,–
O=S(=O)(NCCc1csc(-c2ccc(F)cc2)n1)c1ccc(Cl)cc1,·,–,·,·,11.2µM
Cc1cc(C(=O)N2CCN(C/C=C/c3ccccc3)CC2)no1,–,–,–,–,–
Cc1cc(C)n(-c2nc(NCC3CCCO3)c3c4c(sc3n2)COC(C)(C)C4)n1 (centres undefined),–,3.16µM,–,–,?
COc1ccc(/C(N)=N/OC(=O)c2cccs2)cc1OC,–,–,–,8.9µM,–
CCOc1ccc(Nc2oc(-c3ccc(Cl)cc3)nc2C#N)cc1,–,–,–,–,?
CCn1cc(C(=O)NCCCN2CCC(C)CC2)c(=O)c2cc(S(=O)(=O)N(C)C3CCCCC3)ccc21,–,?,–,–,10µM
CCOC(=O)c1c(CN2CCN(CCO)CC2)n(-c2ccccc2)c2cc(Br)c(O)cc12,–,?,–,–,2.2µM
CC(=O)Nc1cc(NC(C)=O)c(N=Nc2ccccc2)cc1C,–,–,–,3.5µM,–
O=C(Nc1nc2ccccc2n1CCN1CCOCC1)c1ccc(COc2ccccc2Br)o1,–,3.5µM,–,–,?
CCC12C(=O)C(CC)(C(c3ccccc3)=C1c1ccccc1)[C@@H]1C(=O)N(c3ccc(C)cc3)C(=O)C12 (some centres undefined),–,–,–,–,–
Cc1nc(Nc2ccccc2C(F)(F)F)sc1C(=O)N(C)C,–,–,–,10µM,?
Cn1c(C(=O)c2ccccc2)nc2ccccc21,–,–,–,–,–
O=C(Nc1ccccc1N1CCCCC1)C1CCN(S(=O)(=O)c2cccc(C(F)(F)F)c2)CC1,–,–,–,–,11.2µM
Nc1c(-c2ccc(Cl)cc2)nnn1-c1ccccc1,–,–,–,7.1µM,–
CS(=O)(=O)N1CCc2cc(C(=O)Nc3ccc(Br)cc3)ccc21,–,–,–,–,–
CC(C)(CNC(=O)c1sc2cc(Cl)ccc2c1Cl)N1CCOCC1,–,–,–,–,10µM
Cc1cc(C)cc(NC(=O)Cc2ccc(NC3=NC4CS(=O)(=O)CC4S3)cc2)c1 (centres undefined),–,–,–,–,–
CC(=O)c1cc(C#N)c(SCC(=O)OC(C)(C)C)nc1C,–,–,?,5.6µM,?
CCN(CC)C1CCN(C(=O)c2cc(COc3ccccc3SC)on2)C1 (centres undefined),–,–,–,–,7.08µM
SMILES,Mito fusion act,HEK293 tox,GLP1R ag,BRCA1 expr act,GLP-1R inv ag
COc1cc(CNC2CCCC2)cc(Cl)c1OCc1ccccc1F,–,?,–,–,3.5µM
CN(C(=O)c1cc2c(=O)n3ccccc3nc2n1C)C1CCCCC1,–,–,–,1.4µM,–
COCCNC(=O)CCn1c(=O)oc2ccccc21,–,–,–,–,–
Cc1oc(-c2ccccc2Cl)nc1CS(=O)(=O)CC(=O)NC(C)CCc1ccccc1 (centres undefined),·,–,–,–,10µM
COc1ccc(C[C@@H]2OC3(C=CC(=O)C=C3)O[C@H]2Cc2ccc(OC)cc2)cc1,·,4.47µM,–,–,?
Cc1ccc(NC(=O)c2ccc(Nc3ccccc3F)nc2)cc1,–,–,–,8.9µM,?
CCN1c2ccccc2-c2nc(SCC(=O)Nc3cc(C)c(Cl)cc3OC)ncc2S1(=O)=O,·,–,·,·,–
COc1ccc(N2CCN(C(c3ccccc3)c3nnnn3Cc3ccc(F)cc3)CC2)cc1 (centres undefined),?,–,–,–,13µM
COc1ccc(CNC(=O)CSCc2cnn(-c3ccccc3)c2-n2cccc2)cc1OC,·,–,·,·,–
Cc1c(NC2=CC(=O)CCC2)c(=O)n(-c2ccccc2)n1C,–,–,–,–,–
C=CCn1c(=S)[nH]c2scc(-c3ccc(C)o3)c2c1=O,–,–,–,–,–
Cn1cc(CN2CCCCC2CO)c(-c2ccc(Oc3ccccc3)cc2)n1 (centres undefined),–,–,–,–,10µM
COc1ccccc1CN(C)C(=O)C(NC(=O)Cc1cccc2ccccc12)C(C)C (centres undefined),–,?,–,–,10µM
O=C(CSc1nc(-c2ccco2)cc(C(F)(F)F)n1)Nc1ccc2c(c1)OCO2,–,?,–,–,?
COc1ccc(Nc2cc(C(=O)NCCc3ccccc3)c3ccccc3n2)cc1OC,·,–,·,·,–
Cc1ccc(NC(=O)C2CCCN(c3ncnc4c3nc3n4CCCCC3)C2)cc1F (centres undefined),·,–,·,·,3.5µM
Cc1ccc(-c2noc(COc3ccccc3C)n2)cc1,–,–,–,?,–
COc1ccc(-n2nc(C(=O)NCC(=O)N3CCCCCC3)c3ccccc3c2=O)c(OC)c1,–,–,–,11µM,–
O=C(c1cccs1)N1CCN(C(=O)c2cn(-c3ccccc3)nc2-c2ccccc2)CC1,·,–,–,–,10µM
COc1ccc(S(=O)(=O)NCCc2ccccc2)cc1OC,–,–,–,–,–
O=C(COc1cccc(Cl)c1)N/N=C\c1cc2ccccc2nc1Cl,–,–,–,–,–
COc1ccccc1N1CCN(C(=O)c2ccccc2Oc2ccccc2)CC1,?,–,–,–,8.91µM
CC1=C(C(=O)OC2CCCCC2)C(c2ccco2)C2=C(CC(C)(C)CC2=O)N1 (centres undefined),–,–,–,–,8.9µM
CCCn1c(N)[n+](CC(=O)c2ccco2)c2ccccc21,–,–,–,–,–
Cc1ccc(-c2ccc(CN3C(C(C)C)C(=O)N(Cc4cn(Cc5ccco5)nn4)CCS3(=O)=O)cc2)cc1 (centres undefined),·,–,–,–,?
SMILES,Mito fusion act,HEK293 tox,GLP1R ag,BRCA1 expr act,GLP-1R inv ag
CCOC(=O)c1ccc(N2C(=O)c3n[nH]c(-c4ccco4)c3C2c2ccc([N+](=O)[O-])cc2)cc1 (centres undefined),–,?,–,–,7.08µM
COc1ccccc1NC(=O)c1c(C)cc(=O)oc1C,–,–,–,–,–
CN(C(=O)COC(=O)c1ccc([N+](=O)[O-])cc1Cl)C1CCCCC1,–,–,–,–,–
COc1ccc(CNC(=O)c2cc3cccc4c3n2CC(C)S4)c(OC)c1 (centres undefined),·,–,·,·,7.9µM
CSc1ccccc1NC(=O)C1C2CCC(C2)C1C(=O)O (centres undefined),–,–,–,–,–
COc1ccccc1OCc1cc(C(=O)N2CCCC(OCc3cccnc3)C2)no1 (centres undefined),–,–,–,7.08µM,–
COc1cc(/C=C2/SC(=S)N(CC(=O)Nc3cccnc3)C2=O)cc(OC)c1OC,–,–,–,–,–
Clc1ccc(Oc2nc(Oc3ccc(Cl)cc3)nc(N3CCOCC3)n2)cc1,–,–,–,–,?
COc1ccc2c(c1)[C@H]1[C@H](CO2)[C@H](c2ccccc2)[C@]2(C)C(=O)Nc3ccc(Br)cc3C(=O)N12,·,–,–,–,5.62µM
